PubChem BioAssay (EPA / NIEHS)
Records with an inconclusive call do not appear. Activity calls are given as the source filed them. How the source made its calls, unless noted: active means hit-call score of the fitted dose curve at least 0.9, where 1 is the maximum; inconclusive means response in the unintended direction; inactive means score below 0.9.

Key:
[1] = Tanguay_ZF_120hpf_SWIM_legacy: (Legacy) Oregon State University Tanguay Lab 120 Hour Post-fertilization zebrafish Assay for Swim Bladder Malformation (AID 2283654);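 further: swim bladder malformation in each larva scored yes or no under brightfield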
Method in brief: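 Scoring is binary for swim bladder defects at 120 hpf, by brightfield inspection of zebrafish larvae. Embryos were exposed singly from 6 hpf after pronase dechorionation, at 28C with 0.64% DMSO; mortality excluded scoring.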

[2] = Tanguay_ZF_120hpf_TRUN_legacy: (Legacy) Oregon State University Tanguay Lab 120 Hour Post-fertilization zebrafish Assay for Truncated Body (AID 2283655)
Method in brief: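 Single dechorionated zebrafish embryos received test chemical from 6 hpf in 0.64% DMSO, kept at 28C. At 120 hpf, brightfield inspection noted any truncated body.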

[3] = Tanguay_ZF_120hpf_NC_legacy: (Legacy) Oregon State University Tanguay Lab 120 Hour Post-fertilization zebrafish Assay for Notochord and Tail Malformation (AID 2283656)
Method in brief: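 Binary scoring of notochord distortion by brightfield microscopy; embryos dying were not scored. Wild-type Tropical 5D embryos, chorion removed, exposed singly and statically from 6 to 120 hpf, 28C, sealed, 0.64% DMSO.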

[4] = Tanguay_ZF_120hpf_TR_legacy: (Legacy) Oregon State University Tanguay Lab 120 Hour Post-fertilization zebrafish Assay for Touch Response (AID 2283667)
Method in brief: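 Binary touch-response endpoint in larvae at 120 hpf after static waterborne exposure from embryo stage (28°C, 0.64% DMSO vehicle, 5 uM trimethyltin chloride as positive control); embryos dead at 24 or 120 hpf excluded; fitted as gain versus DMSO.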

[5] = tested on: Thyroperoxidase (TPO), gene 54314; experiment: CCTE_Simmons_AUR_rTPO: CCTE's Amplex UltraRed Assay for Thyroperoxidase (TPO) Inhibition, Simmons Lab (AID 2283662);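 on AC50: potency for loss of signal meaning inhibition of peroxidase activity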
Method in brief: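 Rat thyroid microsomes (5 ug protein) with 25 uM Amplex UltraRed and 300 uM H2O2 in 200 mM phosphate buffer, 30 min at 37C in dark; fluorescence 544/590 nm. Eight concentrations, 5 nM–87.5 uM final, 0.5% DMSO, triplicate biological replicates.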

[6] = CCTE_Simmons_CellTiterGLO_HEK293T: Viability Assessment in CCTE's Assays for Thyroperoxidase (TPO) Inhibition, Simmons Lab (AID 2283665);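 on AC50: cells exposed to compound for 24 h before readout; actives reduce ATP signal below DMSO vehicle meaning cytotoxicity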
Method in brief: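 Luciferase-coupled ATP content after 24 h exposure gives viability; 8-point series from 5 nM to 87.5 uM final in 0.5% DMSO. Human HEK293T cells, 1% FBS medium, three biological replicates, dichlone positive control.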

[7] = read-out: solute carrier (SLC22A6), SLC22A6 (gene 9356); experiment: LTEA_HepaRG_SLC22A6: Life Technologies and Expression Analysis (LTEA) Assay for solute carrier (SLC22A6) using HepaRG (AID 2283653; active means hit-call score of the fitted dose curve at least 0.9, where 1 is the maximum; inactive means score below 0.9); details: mRNA level, 48 h; actives raise or lower the signal
Method in brief: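 Gene-expression endpoint in HepaRG hepatic cells: duplicate 8-point concentration-response, highest 100 uM, 48 h treatment in serum-free medium with 0.5% DMSO. SLC22A6 expression measured by qRT-PCR, normalised to ACTB/GAPDH/POLR2A.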

[8] = read-out: solute carrier (SLC10A1), SLC10A1 (gene 6554); experiment: LTEA_HepaRG_SLC10A1: Life Technologies and Expression Analysis (LTEA) Assay for solute carrier (SLC10A1) using HepaRG (AID 2283657; active means hit-call score of the fitted dose curve at least 0.9, where 1 is the maximum; inactive means score below 0.9); details: mRNA level, 48 h; actives raise or lower the signal
Method in brief: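 SLC10A1 transcript measured by TaqMan qRT-PCR, housekeeping-normalised, after 48 h chemical treatment of human HepaRG cells. Eight concentrations (half-log, max 100 uM, 0.5% DMSO vehicle) in duplicate; fitted bidirectionally against DMSO baseline.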

[9] = read-out: matrix metalloproteinase-1 (MMP1), MMP1 (gene 4312); experiment: LTEA_HepaRG_MMP1: Life Technologies and Expression Analysis (LTEA) Assay for matrix metalloproteinase-1 (MMP1) using HepaRG (AID 2283658; active means hit-call score of the fitted dose curve at least 0.9, where 1 is the maximum; inactive means score below 0.9); details: mRNA level, 48 h; actives raise or lower the signal
Method in brief: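 In this screen, human liver HepaRG cultures receive each chemical in duplicate for 48 h (top 100 uM, 0.5% DMSO). MMP1 expression is then quantified by TaqMan qRT-PCR with ACTB/GAPDH/POLR2A normalization.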

[10] = read-out: kallikrein-3 (KLK3), KLK3 (gene 354); experiment: LTEA_HepaRG_KLK3: Life Technologies and Expression Analysis (LTEA) Assay for kallikrein-3 (KLK3) using HepaRG (AID 2283652; active means hit-call score of the fitted dose curve at least 0.9, where 1 is the maximum; inactive means score below 0.9); details: mRNA level, 48 h; actives raise or lower the signal
Method in brief: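 KLK3 transcript levels were measured by TaqMan qRT-PCR with normalisation to three housekeeping genes. HepaRG cultures received chemicals for 48 h at up to 100 uM (half-log, 8 points, 0.5% DMSO vehicle), fitted in both directions against DMSO.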

Measured: AC50

NCCOCCOCCN
inactive: [1] | [2]

CCN(CC)CCOc1ccc(C(=C(Cl)c2ccccc2)c2ccccc2)cc1
inactive: [1] | [2] | [3]

O=C(NS(=O)(=O)/C=C/c1cccs1)c1ccc(F)cc1Br
inactive: [1] | [2] | [3] | [4]

CCCCCCCCCCCCCCCCO
inactive: [1] | [2] | [3] | [4]

CCCCc1nc2cccnc2n1Cc1ccc(-c2ccccc2-c2nnn[nH]2)cc1
inactive: [1] | [2]

Cc1c(C)c2c(c(C)c1O)CCC(C)(COc1ccc(CC3SC(=O)NC3=O)cc1)O2 (stereo unspecified)
inactive: [1] | [2] | [3] | [4]
active: [5] 1.91 µM | [6] 19 µM

O=C(O)c1cccnc1
inactive: [1] | [2] | [3]

Cc1occc(=O)c1O
active: [5] 21.7 µM
inactive: [7] | [1] | [2] | [3] | [8] | [9] | [6] | [4]

CC(C)COC(=O)CCCCC(=O)OCC(C)C
inactive: [1] | [2] | [3]

C/C=C/c1ccc(OC)cc1
inactive: [1] | [2] | [3] | [6]
active: [5] 28.4 µM

O=C(O)c1[nH]n(-c2ccc(S(=O)(=O)O)cc2)c(=O)c1N=Nc1ccc(S(=O)(=O)O)cc1
inactive: [1] | [2] | [3] | [4]

CCCCCCCCCCCCCCOS(=O)(=O)O
active: [2] 31.3 µM | [5] 43.8 µM | [6] 22.3 µM | [4] 32.6 µM
inactive: [1] | [3]

Nc1nc(=S)c2[nH]cnc2[nH]1
inactive: [1] | [2] | [3] | [4]
active: [5] 0.414 µM | [6] 1.29 µM

Oc1ccccc1O
inactive: [1] | [2] | [3] | [4]
active: [5] 0.84 µM | [6] 34.4 µM

O=C1O[C@H]([C@H](O)CO)C(O)=C1O
inactive: [1] | [2] | [3] | [6] | [4]
active: [5] 43.8 µM

CN(C)CCCN1c2ccccc2Sc2ccc(Cl)cc21
active: [8] 21 µM | [9] 84.9 µM
inactive: [10] | [7] | [1] | [2] | [3] | [4]

S=c1[nH]c2ccccc2s1
inactive: [1] | [6]
active: [2] 11.4 µM | [3] 51.8 µM | [5] 0.433 µM | [4] 12.3 µM

CCCCCCCC(=O)OC
inactive: [1] | [2] | [3] | [4]

CCC(C)N(C)C(=O)c1cc2ccccc2c(-c2ccccc2Cl)n1 (stereo unspecified)
inactive: [10] | [7] | [2] | [3] | [9]
active: [1] 18.5 µM | [8] 37.7 µM | [4] 26.8 µM

Cc1cc(Cc2ccc(N)c(C)c2)ccc1N
active: [5] 0.844 µM
inactive: [1] | [2] | [3] | [6] | [4]

CC(C)NCC(O)c1ccc(O)c(O)c1 (stereo unspecified)
inactive: [1] | [2] | [3] | [6] | [4]
active: [5] 0.616 µM

O=C1c2c(O)cccc2Cc2cccc(O)c21
active: [5] 11.9 µM
inactive: [1] | [2] | [3] | [6]

Cc1cc(SC2=C(O)C[C@@](CCc3ccc(N)cc3)(C(C)C)OC2=O)c(C(C)(C)C)cc1CO
active: [5] 0.738 µM | [6] 3.9 µM
inactive: [1] | [2] | [3] | [4]

C=CCc1ccc(OC)c(OC)c1
inactive: [1] | [2] | [3]

O=C1OC(c2ccc(O)cc2)(c2ccc(O)cc2)c2ccccc21
inactive: [1] | [2] | [3] | [4]
active: [5] 2.99 µM | [6] 43.8 µM

CC1(C)C(=O)NC(=O)N1CO
inactive: [1] | [2] | [3] | [5] | [6] | [4]

CCCCC(CC)CO (stereo unspecified)
inactive: [10] | [7] | [1] | [2] | [8] | [9] | [4]

CCCCCCC(CCCCCCCCCCC(=O)OCC(COC(C)=O)OC(C)=O)OC(C)=O (stereo unspecified)
inactive: [10] | [7] | [1] | [2] | [3] | [8] | [9] | [4]

CCCCCCCCCC[N+](C)(C)[O-]
inactive: [7] | [1] | [2] | [3] | [8] | [9] | [4]

O=C1NC(=O)C(c2ccccc2)(c2ccccc2)N1
inactive: [1] | [2] | [3] | [4]

CCCCOC(=O)CCCCC(=O)OCCCC
inactive: [1] | [2] | [3] | [4]

O=C(Oc1ccccc1)c1cccc(C(=O)Oc2ccccc2)c1
inactive: [1] | [2] | [3] | [4]

C=CCCCCCCCCCCCC
inactive: [1] | [2] | [3] | [4]
